Reference: the supplement of paper PMC11732987, “Enantioselective OTUD7B fragment discovery through chemoproteomics screening and high-throughput optimisation” (Communications Chemistry, 2025)

Assays:
Assay in all cases: log2 ratio of Biotin-Ahx-Ub-VS probe labelling (fragment/DMSO); higher = less target engagement (more negative = stronger competition), active = hit call of the paper (q ≤ 0.05, log2 ratio ≤ -1)
Settings in all cases: compound concentration: 200 uM; treatment time: 3 h
USP34 = USP34 (UniProt Q70CQ2)
USP34, sequence (Q70CQ2 whole entry, the tested form may be a part): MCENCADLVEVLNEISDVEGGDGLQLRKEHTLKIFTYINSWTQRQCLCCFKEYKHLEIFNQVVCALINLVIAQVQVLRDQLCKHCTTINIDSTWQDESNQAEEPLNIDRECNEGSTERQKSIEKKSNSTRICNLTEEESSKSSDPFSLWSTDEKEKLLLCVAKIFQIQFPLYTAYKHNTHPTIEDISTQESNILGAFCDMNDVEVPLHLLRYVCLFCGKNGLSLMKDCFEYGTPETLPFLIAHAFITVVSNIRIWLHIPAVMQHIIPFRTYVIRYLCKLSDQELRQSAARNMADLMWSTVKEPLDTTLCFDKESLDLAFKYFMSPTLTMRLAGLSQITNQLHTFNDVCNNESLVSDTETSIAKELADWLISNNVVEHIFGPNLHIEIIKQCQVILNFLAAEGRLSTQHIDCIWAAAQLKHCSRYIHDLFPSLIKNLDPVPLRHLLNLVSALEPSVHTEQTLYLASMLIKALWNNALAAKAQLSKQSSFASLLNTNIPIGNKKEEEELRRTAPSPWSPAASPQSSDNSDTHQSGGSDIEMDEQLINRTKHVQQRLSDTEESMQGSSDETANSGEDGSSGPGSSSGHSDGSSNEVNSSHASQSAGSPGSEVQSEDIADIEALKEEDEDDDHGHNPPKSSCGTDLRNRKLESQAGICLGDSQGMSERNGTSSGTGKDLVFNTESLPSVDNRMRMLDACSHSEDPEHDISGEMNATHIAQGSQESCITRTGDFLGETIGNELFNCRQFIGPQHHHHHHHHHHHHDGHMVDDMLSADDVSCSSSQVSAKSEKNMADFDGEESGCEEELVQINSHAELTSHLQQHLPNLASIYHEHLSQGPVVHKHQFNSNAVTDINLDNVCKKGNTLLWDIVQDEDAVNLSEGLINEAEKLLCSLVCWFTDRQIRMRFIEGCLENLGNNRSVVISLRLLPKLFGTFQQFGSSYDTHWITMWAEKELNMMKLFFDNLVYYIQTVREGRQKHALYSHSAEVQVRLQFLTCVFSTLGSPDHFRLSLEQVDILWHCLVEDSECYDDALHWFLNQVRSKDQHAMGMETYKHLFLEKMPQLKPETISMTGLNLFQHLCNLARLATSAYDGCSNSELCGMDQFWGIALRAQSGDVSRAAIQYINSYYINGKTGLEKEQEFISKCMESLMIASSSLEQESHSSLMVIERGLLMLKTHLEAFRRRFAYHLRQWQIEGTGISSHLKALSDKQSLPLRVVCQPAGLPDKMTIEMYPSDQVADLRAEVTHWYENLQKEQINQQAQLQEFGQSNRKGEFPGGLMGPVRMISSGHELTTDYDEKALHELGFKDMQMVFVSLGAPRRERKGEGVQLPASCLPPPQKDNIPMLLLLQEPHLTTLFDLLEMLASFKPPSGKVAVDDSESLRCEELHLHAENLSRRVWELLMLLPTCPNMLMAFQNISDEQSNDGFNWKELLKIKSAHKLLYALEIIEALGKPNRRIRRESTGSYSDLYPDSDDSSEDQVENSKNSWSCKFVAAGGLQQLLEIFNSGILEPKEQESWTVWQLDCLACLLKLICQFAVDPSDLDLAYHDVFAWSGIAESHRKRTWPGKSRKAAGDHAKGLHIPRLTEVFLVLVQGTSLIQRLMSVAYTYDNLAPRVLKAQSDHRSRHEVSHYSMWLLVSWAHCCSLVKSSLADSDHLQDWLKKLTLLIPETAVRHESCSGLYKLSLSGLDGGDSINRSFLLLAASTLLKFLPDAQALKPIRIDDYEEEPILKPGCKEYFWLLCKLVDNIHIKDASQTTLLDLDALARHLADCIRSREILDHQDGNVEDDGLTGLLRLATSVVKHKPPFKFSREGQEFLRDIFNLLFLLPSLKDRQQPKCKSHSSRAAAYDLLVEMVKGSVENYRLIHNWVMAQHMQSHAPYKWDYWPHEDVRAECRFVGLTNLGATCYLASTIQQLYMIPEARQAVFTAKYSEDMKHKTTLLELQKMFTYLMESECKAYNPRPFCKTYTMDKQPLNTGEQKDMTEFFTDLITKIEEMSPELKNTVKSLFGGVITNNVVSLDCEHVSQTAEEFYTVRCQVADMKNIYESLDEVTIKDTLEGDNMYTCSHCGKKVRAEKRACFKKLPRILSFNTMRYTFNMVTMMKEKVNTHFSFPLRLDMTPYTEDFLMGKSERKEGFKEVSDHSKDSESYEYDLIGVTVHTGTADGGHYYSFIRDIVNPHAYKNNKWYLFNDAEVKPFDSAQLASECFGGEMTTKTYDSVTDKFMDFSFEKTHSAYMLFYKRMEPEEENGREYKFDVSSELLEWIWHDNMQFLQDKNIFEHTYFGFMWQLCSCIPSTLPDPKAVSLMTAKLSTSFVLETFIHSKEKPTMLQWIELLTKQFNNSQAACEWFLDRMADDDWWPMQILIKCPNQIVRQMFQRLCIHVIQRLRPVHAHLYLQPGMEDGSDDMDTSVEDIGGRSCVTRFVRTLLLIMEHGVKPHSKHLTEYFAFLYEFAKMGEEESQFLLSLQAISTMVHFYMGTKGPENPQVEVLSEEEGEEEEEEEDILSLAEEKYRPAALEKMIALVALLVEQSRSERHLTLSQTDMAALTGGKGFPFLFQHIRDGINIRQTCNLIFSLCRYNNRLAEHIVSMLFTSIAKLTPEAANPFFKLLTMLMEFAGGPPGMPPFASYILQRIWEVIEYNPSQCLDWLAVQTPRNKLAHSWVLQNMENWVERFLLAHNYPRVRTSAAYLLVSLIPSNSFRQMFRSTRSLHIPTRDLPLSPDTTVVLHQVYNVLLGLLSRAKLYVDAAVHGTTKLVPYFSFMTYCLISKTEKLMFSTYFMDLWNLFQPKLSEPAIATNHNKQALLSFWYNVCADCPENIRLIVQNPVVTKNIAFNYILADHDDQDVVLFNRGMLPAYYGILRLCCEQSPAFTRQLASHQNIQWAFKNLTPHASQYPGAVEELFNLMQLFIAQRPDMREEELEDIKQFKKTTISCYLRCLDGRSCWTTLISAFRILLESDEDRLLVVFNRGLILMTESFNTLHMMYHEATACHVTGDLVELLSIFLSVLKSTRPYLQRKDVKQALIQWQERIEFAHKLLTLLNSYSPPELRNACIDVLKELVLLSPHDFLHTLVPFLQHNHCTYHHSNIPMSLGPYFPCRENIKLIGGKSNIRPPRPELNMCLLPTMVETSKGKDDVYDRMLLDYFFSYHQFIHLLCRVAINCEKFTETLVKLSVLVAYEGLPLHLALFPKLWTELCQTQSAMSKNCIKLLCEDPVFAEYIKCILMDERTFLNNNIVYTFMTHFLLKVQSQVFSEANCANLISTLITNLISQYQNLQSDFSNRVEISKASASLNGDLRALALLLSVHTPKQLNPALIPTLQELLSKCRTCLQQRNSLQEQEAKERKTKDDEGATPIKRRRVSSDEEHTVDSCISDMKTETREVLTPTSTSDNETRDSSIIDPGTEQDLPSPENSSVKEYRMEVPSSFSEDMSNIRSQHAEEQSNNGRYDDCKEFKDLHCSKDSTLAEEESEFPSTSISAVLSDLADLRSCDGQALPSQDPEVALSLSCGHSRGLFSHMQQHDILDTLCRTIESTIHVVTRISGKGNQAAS
Method in brief: (§1)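 Each value is an average log2 ratio of fragment to vehicle, tested by unpaired t-test. The underlying Spectronaut label-free quantities were global-median-normalised, and only proteins with ≥2 unique peptides were included. Triplicate HEK293T lysate samples (495 µg) were exposed to fragment at 200 µM or vehicle for 3 h, then to Biotin-Ahx-Ub-VS at 0.5 µM final for 1 h, before NeutrAvidin enrichment of labelled DUBs, LysC and trypsin digestion, and diaPASEF LC-MS/MS.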

USP36 = molecular target: T1, USP36 (UniProt Q9P275)
T1 sequence (whole entry): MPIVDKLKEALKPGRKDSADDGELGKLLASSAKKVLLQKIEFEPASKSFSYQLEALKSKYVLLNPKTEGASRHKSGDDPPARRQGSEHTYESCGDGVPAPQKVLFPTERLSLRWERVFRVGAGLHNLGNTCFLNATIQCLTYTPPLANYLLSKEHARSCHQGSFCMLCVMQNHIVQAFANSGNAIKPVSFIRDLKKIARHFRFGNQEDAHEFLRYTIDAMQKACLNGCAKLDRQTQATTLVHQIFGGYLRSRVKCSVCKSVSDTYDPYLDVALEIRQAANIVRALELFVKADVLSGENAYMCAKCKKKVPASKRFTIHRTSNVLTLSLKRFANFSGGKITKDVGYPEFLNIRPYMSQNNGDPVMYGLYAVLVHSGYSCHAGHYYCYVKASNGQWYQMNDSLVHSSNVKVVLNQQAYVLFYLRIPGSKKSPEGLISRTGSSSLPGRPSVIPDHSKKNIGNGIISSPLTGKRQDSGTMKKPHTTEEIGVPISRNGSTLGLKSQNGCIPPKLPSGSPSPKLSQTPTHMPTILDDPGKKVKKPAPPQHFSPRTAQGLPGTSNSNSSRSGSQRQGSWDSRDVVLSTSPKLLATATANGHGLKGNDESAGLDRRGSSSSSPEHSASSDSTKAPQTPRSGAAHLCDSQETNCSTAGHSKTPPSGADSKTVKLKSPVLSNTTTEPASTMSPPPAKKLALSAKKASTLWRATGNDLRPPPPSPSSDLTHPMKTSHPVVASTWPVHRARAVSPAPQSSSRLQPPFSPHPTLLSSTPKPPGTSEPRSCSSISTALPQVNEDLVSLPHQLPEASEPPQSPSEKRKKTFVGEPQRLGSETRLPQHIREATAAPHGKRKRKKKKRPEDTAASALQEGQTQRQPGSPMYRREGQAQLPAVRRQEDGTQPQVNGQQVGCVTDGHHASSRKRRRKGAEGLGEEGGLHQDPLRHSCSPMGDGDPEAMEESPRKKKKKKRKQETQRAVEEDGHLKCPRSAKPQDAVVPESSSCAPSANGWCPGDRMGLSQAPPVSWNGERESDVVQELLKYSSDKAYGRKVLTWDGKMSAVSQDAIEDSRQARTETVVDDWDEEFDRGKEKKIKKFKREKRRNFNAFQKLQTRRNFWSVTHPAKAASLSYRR
Method in brief: as §1

USP38 = molecular target: T2, USP38 (UniProt Q8NB14)
T2 sequence (whole entry): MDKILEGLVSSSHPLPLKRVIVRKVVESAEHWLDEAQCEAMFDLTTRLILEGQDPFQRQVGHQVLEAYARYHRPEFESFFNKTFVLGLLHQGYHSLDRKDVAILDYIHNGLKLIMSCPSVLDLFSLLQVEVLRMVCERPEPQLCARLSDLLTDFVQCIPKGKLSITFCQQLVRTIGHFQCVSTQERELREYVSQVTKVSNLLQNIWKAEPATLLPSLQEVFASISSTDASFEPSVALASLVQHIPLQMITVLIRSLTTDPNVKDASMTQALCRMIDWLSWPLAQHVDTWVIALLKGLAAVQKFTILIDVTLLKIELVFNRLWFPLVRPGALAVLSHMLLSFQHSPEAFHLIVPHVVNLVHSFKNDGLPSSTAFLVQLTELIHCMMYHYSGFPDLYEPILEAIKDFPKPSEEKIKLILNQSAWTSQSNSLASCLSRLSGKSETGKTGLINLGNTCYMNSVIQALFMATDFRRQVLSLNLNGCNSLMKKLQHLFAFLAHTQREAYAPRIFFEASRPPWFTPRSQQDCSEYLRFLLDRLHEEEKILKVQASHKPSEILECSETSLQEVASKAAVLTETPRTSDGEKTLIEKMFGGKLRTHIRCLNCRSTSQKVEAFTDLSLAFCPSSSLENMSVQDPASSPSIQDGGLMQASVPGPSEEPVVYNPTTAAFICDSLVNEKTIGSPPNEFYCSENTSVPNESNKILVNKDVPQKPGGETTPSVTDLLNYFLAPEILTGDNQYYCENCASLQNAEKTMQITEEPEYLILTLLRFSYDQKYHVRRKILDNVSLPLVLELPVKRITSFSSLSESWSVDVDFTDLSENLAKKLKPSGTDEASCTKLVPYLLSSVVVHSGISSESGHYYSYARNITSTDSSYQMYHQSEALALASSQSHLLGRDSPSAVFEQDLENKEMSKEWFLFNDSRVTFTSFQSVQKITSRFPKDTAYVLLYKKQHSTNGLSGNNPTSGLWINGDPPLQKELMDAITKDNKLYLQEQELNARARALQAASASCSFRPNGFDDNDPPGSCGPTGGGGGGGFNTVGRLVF
Method in brief: as §1

USP39 = molecular target: T3, USP39 (UniProt Q53GS9)
T3 sequence (whole entry): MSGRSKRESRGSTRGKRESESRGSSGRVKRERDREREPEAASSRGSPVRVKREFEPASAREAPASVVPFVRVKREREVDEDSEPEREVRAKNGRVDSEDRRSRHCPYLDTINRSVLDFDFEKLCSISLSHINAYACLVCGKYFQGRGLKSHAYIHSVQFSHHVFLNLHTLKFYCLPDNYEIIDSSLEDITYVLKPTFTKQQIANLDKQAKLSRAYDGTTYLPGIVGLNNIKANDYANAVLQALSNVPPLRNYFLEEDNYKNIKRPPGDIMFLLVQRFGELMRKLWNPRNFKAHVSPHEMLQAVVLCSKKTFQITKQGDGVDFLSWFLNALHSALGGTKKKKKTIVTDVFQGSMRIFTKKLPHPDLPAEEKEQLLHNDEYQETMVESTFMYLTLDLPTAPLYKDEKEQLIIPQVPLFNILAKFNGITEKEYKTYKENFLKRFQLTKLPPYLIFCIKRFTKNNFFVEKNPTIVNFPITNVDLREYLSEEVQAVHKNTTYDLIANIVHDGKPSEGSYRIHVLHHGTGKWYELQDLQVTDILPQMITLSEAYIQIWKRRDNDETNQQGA
Method in brief: as §1

USP4 = molecular target: T4, USP4 (UniProt Q13107)
T4 sequence (whole entry): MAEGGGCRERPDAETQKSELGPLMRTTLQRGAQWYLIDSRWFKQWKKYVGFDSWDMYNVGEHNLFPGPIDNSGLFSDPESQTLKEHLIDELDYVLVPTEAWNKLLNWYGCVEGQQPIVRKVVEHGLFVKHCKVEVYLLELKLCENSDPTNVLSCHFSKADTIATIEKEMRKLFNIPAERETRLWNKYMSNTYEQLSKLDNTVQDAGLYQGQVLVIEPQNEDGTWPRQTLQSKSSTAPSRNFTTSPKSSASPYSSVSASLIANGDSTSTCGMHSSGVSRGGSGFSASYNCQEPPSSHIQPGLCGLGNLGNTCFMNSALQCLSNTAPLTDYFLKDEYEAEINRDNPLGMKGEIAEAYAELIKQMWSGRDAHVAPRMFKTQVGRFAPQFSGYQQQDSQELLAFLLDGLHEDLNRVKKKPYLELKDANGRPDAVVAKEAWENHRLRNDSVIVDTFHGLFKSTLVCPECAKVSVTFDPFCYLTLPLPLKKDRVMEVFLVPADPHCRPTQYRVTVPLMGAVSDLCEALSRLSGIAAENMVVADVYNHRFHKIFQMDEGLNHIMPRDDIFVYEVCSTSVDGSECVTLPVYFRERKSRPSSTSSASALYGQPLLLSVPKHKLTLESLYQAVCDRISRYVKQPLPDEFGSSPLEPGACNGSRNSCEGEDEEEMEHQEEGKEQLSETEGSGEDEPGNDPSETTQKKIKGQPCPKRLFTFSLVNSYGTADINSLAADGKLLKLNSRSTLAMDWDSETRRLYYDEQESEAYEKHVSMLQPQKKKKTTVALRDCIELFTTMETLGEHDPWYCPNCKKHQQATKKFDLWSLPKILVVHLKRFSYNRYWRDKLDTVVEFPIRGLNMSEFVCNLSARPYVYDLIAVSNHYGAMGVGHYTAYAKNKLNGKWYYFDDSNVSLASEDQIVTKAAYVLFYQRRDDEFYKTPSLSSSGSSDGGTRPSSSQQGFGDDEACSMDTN
Method in brief: as §1

Measured: log2 ratio of Biotin-Ahx-Ub-VS probe labelling

Cc1ncsc1CCNC(=O)CCl
inactive: USP34 0.121 | USP36 -0.151 | USP38 0.14 | USP39 -0.101 | USP4 0.244
